# Test results as given in PubChem BioAssay AID1159580 (chemical genetic matrix, 2015).
# Among all 5,500 compounds or so, about 2,000 (36%) were called active. About 18% were inconclusive and are not listed. The list shows a part of the results. A number with no mark means an inactive call. No stated cut-off is given here; in the data, active means normalized growth mostly below about 0.91 (no sharp cut-off); inconclusive means no clear call, values can overlap the other calls; inactive means mostly above about 0.92.
# Assay: chemical genetic growth profiling, strain panel (AID 1159580);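 further: tested at 20 µM; growth read once vehicle control cultures reached saturation at 30 °C; 1 = growth at the plate median or of vehicle wells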
# Settings: growth OD
smiles,measurement,setting,value
COc1ccc(-c2coc3cc(OC)cc(O)c3c2=O)cc1,normalized growth,"S. cerevisiae deletion strains, locus YAL013W, strain DEP1, stronger effect = lower value",0.962
same,normalized growth,"S. cerevisiae deletion strains, locus YBR021W, strain FUR4, stronger effect = lower value",0.862
same,normalized growth,"S. cerevisiae deletion strains, locus YBR229C, strain ROT2, stronger effect = lower value",0.98
same,normalized growth,"S. cerevisiae deletion strains, locus YCL029C, strain bik1, stronger effect = lower value",0.966
same,normalized growth,"S. cerevisiae deletion strains, locus YDL035C, strain GPR1, stronger effect = lower value",0.959
same,normalized growth,"S. cerevisiae deletion strains, locus YDL074C, strain BRE1, stronger effect = lower value",0.91
same,normalized growth,"S. cerevisiae deletion strains, locus YDL101C, strain DUN1, stronger effect = lower value",0.98
same,normalized growth,"S. cerevisiae deletion strains, locus YDL134C, strain PPH21, stronger effect = lower value",0.982
same,normalized growth,"S. cerevisiae deletion strains, locus YDL185W, strain tfp1, stronger effect = lower value",0.968
same,normalized growth,"S. cerevisiae deletion strains, locus YDL192W, strain arf1, stronger effect = lower value",0.96
same,normalized growth,"S. cerevisiae deletion strains, locus YDR101C, strain arx1, stronger effect = lower value",0.96
same,normalized growth,"S. cerevisiae deletion strains, locus YDR150W, strain NUM1, stronger effect = lower value",0.991
same,normalized growth,"S. cerevisiae deletion strains, locus YDR162C, strain NBP2, stronger effect = lower value",0.983
same,normalized growth,"S. cerevisiae deletion strains, locus YDR318W, strain mcm21, stronger effect = lower value",0.922
same,normalized growth,"S. cerevisiae deletion strains, locus YDR388W, stronger effect = lower value",0.957
same,normalized growth,"S. cerevisiae deletion strains, locus YDR502C, strain sam2, stronger effect = lower value",0.967
same,normalized growth,"S. cerevisiae deletion strains, locus YEL061C, strain CIN8, stronger effect = lower value",0.982
same,normalized growth,"S. cerevisiae deletion strains, locus YER110C, stronger effect = lower value",0.958
same,normalized growth,"S. cerevisiae deletion strains, locus YER155C, strain BEM2, stronger effect = lower value",0.967
same,normalized growth,"S. cerevisiae deletion strains, locus YER167W, strain BCK2, stronger effect = lower value",0.933
same,normalized growth,"S. cerevisiae deletion strains, locus YGL078C, strain dbp3, stronger effect = lower value",0.978
same,normalized growth,"S. cerevisiae deletion strains, locus YGL086W, strain mad1, stronger effect = lower value",0.955
same,normalized growth,"S. cerevisiae deletion strains, locus YGL248W, strain PDE1, stronger effect = lower value",0.976
same,normalized growth,"S. cerevisiae deletion strains, locus YGR078C, strain PAC10, stronger effect = lower value",0.952
same,normalized growth,"S. cerevisiae deletion strains, locus YGR135W, strain pre9, stronger effect = lower value",0.94
same,normalized growth,"S. cerevisiae deletion strains, locus YGR229C, strain SMI1, stronger effect = lower value",0.924
same,normalized growth,"S. cerevisiae deletion strains, locus YGR252W, strain gcn5, stronger effect = lower value",0.768
same,normalized growth,"S. cerevisiae deletion strains, locus YHR030C, strain SLT2, stronger effect = lower value",0.972
same,normalized growth,"S. cerevisiae deletion strains, locus YHR079C, strain IRE1 (second series), stronger effect = lower value",0.935
same,normalized growth,"S. cerevisiae deletion strains, locus YHR094C, strain hxt1, stronger effect = lower value",0.976
same,normalized growth,"S. cerevisiae deletion strains, locus YHR129C, strain ARP1, stronger effect = lower value",0.967
same,normalized growth,"S. cerevisiae deletion strains, locus YHR200W, strain rpn10, stronger effect = lower value",0.957
same,normalized growth,"S. cerevisiae deletion strains, locus YIL066C, strain RNR3, stronger effect = lower value",0.975
same,normalized growth,"S. cerevisiae deletion strains, locus YIL073C, strain SPO22, stronger effect = lower value",0.905
same,normalized growth,"S. cerevisiae deletion strains, locus YIL125W, strain kgd1, stronger effect = lower value",0.969
same,normalized growth,"S. cerevisiae deletion strains, locus YIR030C, strain dcg1, stronger effect = lower value",0.97
same,normalized growth,"S. cerevisiae deletion strains, locus YJL095W, strain BCK1, stronger effect = lower value",0.907
same,normalized growth,"S. cerevisiae deletion strains, locus YJL134W, strain LCB3, stronger effect = lower value",0.986
same,normalized growth,"S. cerevisiae deletion strains, locus YJL168C, strain set2, stronger effect = lower value",0.975
same,normalized growth,"S. cerevisiae deletion strains, locus YJL187C, strain SWE1 (second series), stronger effect = lower value",0.972
same,normalized growth,"S. cerevisiae deletion strains, locus YJR043C, strain POL32, stronger effect = lower value",0.911
same,normalized growth,"S. cerevisiae deletion strains, locus YJR075W, strain HOC1, stronger effect = lower value",0.951
same,normalized growth,"S. cerevisiae deletion strains, locus YKL009W, strain mrt4, stronger effect = lower value",0.919
same,normalized growth,"S. cerevisiae deletion strains, locus YKL068W, stronger effect = lower value",0.989
same,normalized growth,"S. cerevisiae deletion strains, locus YKL085W, strain MDH1 (second series), stronger effect = lower value",0.982
same,normalized growth,"S. cerevisiae deletion strains, locus YKL085W, strain MDH1, stronger effect = lower value",0.982
same,normalized growth,"S. cerevisiae deletion strains, locus YKL190W, strain CNB1, stronger effect = lower value",0.979
same,normalized growth,"S. cerevisiae deletion strains, locus YKR001C, strain vps1, stronger effect = lower value",0.898 (active)
same,normalized growth,"S. cerevisiae deletion strains, locus YLR039C, strain RIC1, stronger effect = lower value",0.971
same,normalized growth,"S. cerevisiae deletion strains, locus YLR058C, strain SHM2, stronger effect = lower value",0.974
same,normalized growth,"S. cerevisiae deletion strains, locus YLR102C, strain apc9, stronger effect = lower value",0.969
same,normalized growth,"S. cerevisiae deletion strains, locus YLR262C, strain YPT6, stronger effect = lower value",0.959
same,normalized growth,"S. cerevisiae deletion strains, locus YLR268W, strain sec22, stronger effect = lower value",0.957
same,normalized growth,"S. cerevisiae deletion strains, locus YLR330W, strain CHS5, stronger effect = lower value",0.977
same,normalized growth,"S. cerevisiae deletion strains, locus YLR342W, strain FKS1 (second series), stronger effect = lower value",0.859
same,normalized growth,"S. cerevisiae deletion strains, locus YLR371W, strain rom2, stronger effect = lower value",0.969
same,normalized growth,"S. cerevisiae deletion strains, locus YLR418C, strain cdc73, stronger effect = lower value",0.889
same,normalized growth,"S. cerevisiae deletion strains, locus YML016C, strain PPZ1, stronger effect = lower value",0.975
same,normalized growth,"S. cerevisiae deletion strains, locus YML032C, strain rad52, stronger effect = lower value",0.94
same,normalized growth,"S. cerevisiae deletion strains, locus YML124C, strain tub3, stronger effect = lower value",0.974
same,normalized growth,"S. cerevisiae deletion strains, locus YMR078C, strain ctf18, stronger effect = lower value",0.96
same,normalized growth,"S. cerevisiae deletion strains, locus YMR223W, strain ubp8, stronger effect = lower value",0.94
same,normalized growth,"S. cerevisiae deletion strains, locus YMR263W, strain SAP30, stronger effect = lower value",0.967
same,normalized growth,"S. cerevisiae deletion strains, locus YMR307W, strain GAS1, stronger effect = lower value",0.81
same,normalized growth,"S. cerevisiae deletion strains, locus YNL067W, strain RPL9B, stronger effect = lower value",0.977
same,normalized growth,"S. cerevisiae deletion strains, locus YNL128W, strain TEP1, stronger effect = lower value",0.994
same,normalized growth,"S. cerevisiae deletion strains, locus YNL153C, strain GIM3, stronger effect = lower value",0.995
same,normalized growth,"S. cerevisiae deletion strains, locus YNL233W, strain BNI4, stronger effect = lower value",0.923
same,normalized growth,"S. cerevisiae deletion strains, locus YNL250W, strain rad50, stronger effect = lower value",0.968
same,normalized growth,"S. cerevisiae deletion strains, locus YNL271C, strain bni1, stronger effect = lower value",0.973
same,normalized growth,"S. cerevisiae deletion strains, locus YNL298W, strain CLA4, stronger effect = lower value",0.928
same,normalized growth,"S. cerevisiae deletion strains, locus YNL307C, strain MCK1, stronger effect = lower value",0.805 (active)
same,normalized growth,"S. cerevisiae deletion strains, locus YNL322C, strain KRE1, stronger effect = lower value",0.985
same,normalized growth,"S. cerevisiae deletion strains, locus YNR052C, strain pop2, stronger effect = lower value",0.968
same,normalized growth,"S. cerevisiae deletion strains, locus YOL006C, strain TOP1, stronger effect = lower value",0.863
same,normalized growth,"S. cerevisiae deletion strains, locus YOL012C, strain htz1",1.51
same,normalized growth,"S. cerevisiae deletion strains, locus YOL147C, strain pex11, stronger effect = lower value",0.969
same,normalized growth,"S. cerevisiae deletion strains, locus YOR061W, strain CKA2, stronger effect = lower value",0.996
same,normalized growth,"S. cerevisiae deletion strains, locus YOR069W, strain VPS5, stronger effect = lower value",0.984
same,normalized growth,"S. cerevisiae deletion strains, locus YOR136W, strain idh2, stronger effect = lower value",0.971
same,normalized growth,"S. cerevisiae deletion strains, locus YOR144C, strain elg1, stronger effect = lower value",0.975
same,normalized growth,"S. cerevisiae deletion strains, locus YOR184W, strain ser1, stronger effect = lower value",0.872 (active)
same,normalized growth,"S. cerevisiae deletion strains, locus YOR316C, strain cot1, stronger effect = lower value",0.96
same,normalized growth,"S. cerevisiae deletion strains, locus YPL055C, strain LGE1, stronger effect = lower value",0.92
same,normalized growth,"S. cerevisiae deletion strains, locus YPL241C, strain CIN2, stronger effect = lower value",0.987
same,normalized growth,"S. cerevisiae deletion strains, locus YPR119W, strain clb2, stronger effect = lower value",0.972
same,normalized growth,"S. cerevisiae deletion strains, locus YPR141C, strain kar3, stronger effect = lower value",0.99
same,normalized growth,"S. cerevisiae deletion strains, locus YPR163C, strain tif3, stronger effect = lower value",0.973
same,normalized growth,"S. cerevisiae deletion strains, locus YPR167C, strain met16, stronger effect = lower value",0.97
same,normalized growth,"S. cerevisiae deletion strains, strain wtn01, stronger effect = lower value",0.944
same,normalized growth,"S. cerevisiae strains, strain wild type, stronger effect = lower value",0.963
